The nature of test [1]: stimulators of nuclear beta-catenin in C2C12, primary screen, imaging, WNT3A-conditioned medium, mouse C2C12, NPC library (AID 1117326; in the data active = nuclear beta-catenin stimulation mostly above about 4.2%, no sharp cut-off; inactive = mostly below about 10%; also: reference of the scale not given here). As to conditions: stronger effect = higher value.
Test [2] in a line: stimulators of insulin release from INS-1E, primary screen, cell-based, 5 mM glucose, NPC library (AID 1117329;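 active = compound raises insulin release from rat beta cells at 5 mM glucose, no numeric limit stated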; also: reference of the scale not given here). As to conditions: rat INS-1E insulin secretion, at 10 µM, stronger effect = higher value.
Test [3] is described as follows: growth inhibition of GSK3B-pretreated HCT116 cells – cell-based, CellTiter-Glo, 0.2 to 20 µM (AID 1117336;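 active = compounds lowering colon cancer cell viability after pretreatment blocking the GSK3B kinase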). As to conditions: HCT116 viability after GSK3B inhibitor, at 20 µM, stronger effect = higher value. In general terms: Cellular ATP, detected with luciferase, serves as a proxy for viable cell number.
The nature of test [4]: inhibition of endothelial tube formation, primary screen, imaging, VEGF stimulated, CD31 staining, tube area, NPC library (AID 1117340). As to conditions: VEGF-stimulated ADSC/ECFC co-culture, at 10 µM, stronger effect = higher value.
Test [5] is described as follows: glucagon-like peptide 1 release enhancers, primary assay, NCI-H716 cell line, NPC library (AID 1117341;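 active = compound raises GLP1 secretion from the human gut endocrine cells, with no numeric limit stated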; also: reference of the scale not given here). As to conditions: NCI-H716 cells, at 10 µM, stronger effect = higher value.
Test [6] is described as follows: HCT116 colon cancer cell growth inhibition, primary screen, CellTiter-Glo luminescence, NPC library (AID 1117342;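 active = compounds that lower survival of HCT116 colon cancer cells in the luminescence readout, no numeric limit stated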). As to conditions: at 20 µM (top of the series).
The nature of test [7]: CellTiter-Glo luminescent readout of SW480 viability loss, NPC library primary (AID 1117343;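 active = compounds that lower viability of the colon cancer cells in the luminescence readout, with no numeric limit stated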). As to conditions: CellTiter-Glo luminescence; at 20 µM (top of the series).
Test [8] in a line: decreased DLD-1 cellular survival, CellTiter-Glo luminescent readout, NPC compound collection, primary HTS (AID 1117346;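 active = compounds that lower survival of DLD-1 colon cancer cells in the luminescence readout, no cutoff given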). As to conditions: DLD-1 viability, CellTiter-Glo luminescence; at 20 µM (top of the series).

Activity calls are given as the source filed them.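 The calls were made as follows, unless noted: active = compound that reduces growth-factor-driven endothelial tube area in a mixed cell culture, no cutoff stated; inactive = the rest.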 Residues, ends and D or L forms follow the SMILES beside them.

This note sets out measurements from PubChem BioAssay.

Turning to `O=S(=O)(O)c1ccc2c(N=Nc3ccc(S(=O)(=O)O)c4ccccc34)c(O)c(S(=O)(=O)O)cc2c1`, the nuclear beta-catenin stimulation in test [1] (at 10 µM) is 0.7% (inactive); in test [1] (stimulation, at 2 µM), 0.1%. Also, the insulin secretion stimulation in test [2] was 2.6% (inactive). Moreover, the viability decrease in test [3] was 0% (inactive). Further, the tube area decrease in test [4] was 11.5% (inactive). For the same molecule, the GLP1 secretion stimulation in test [5] was -3.9% (inactive). The inhibition of viability in test [6] is 2.8% (inactive). Besides, the viability decrease (inhibition) in test [7] is 19.3% (inactive); in test [8], 6.8% (inactive).

As for `CCCCC(CC)COC(=O)/C=C/c1ccc(OC)cc1` (centres undefined), the nuclear beta-catenin stimulation is -1.6% (inactive) in test [1] (at 10 µM) and -0.8% in test [1] (stimulation, at 2 µM). Moreover, the insulin secretion stimulation in test [2] is 2.6% (inactive). In addition, the viability decrease in test [3] was 5.9% (inactive). Moreover, the tube area decrease in test [4] was 3.3% (inactive). Besides, the GLP1 secretion stimulation in test [5] is 0.8% (inactive). The inhibition of viability in test [6] was 15.9% (inactive). Also, the viability decrease (inhibition) in test [7] was -7.2% (inactive); in test [8], 3.7% (inactive).

On to `Nc1ccc(/C=C/c2ccc(N)cc2S(=O)(=O)O)c(S(=O)(=O)O)c1`, for which the nuclear beta-catenin stimulation in test [1] (at 10 µM) is 0.5% (inactive); in test [1] (stimulation, at 2 µM), 0.9%. For the same molecule, in test [2], the insulin secretion stimulation is 0.1% (inactive). Further, the viability decrease in test [3] is -4.75% (inactive). For the same molecule, in test [4], the tube area decrease is -11.3% (inactive). Besides, the GLP1 secretion stimulation in test [5] is -0.8% (inactive). In test [6], the inhibition of viability was -10.1% (inactive). Also, the viability decrease (inhibition) in test [7] was 13% (active); in test [8], -4.05% (inactive).

As for `CCN(CC)S(=O)(=O)c1ccc(C(=O)O)cc1`, the nuclear beta-catenin stimulation in test [1] (at 10 µM) was 1.6% (inactive); in test [1] (stimulation, at 2 µM), 0.7%. The insulin secretion stimulation in test [2] is -2.1% (inactive). Further, the viability decrease in test [3] was -8.6% (inactive). In addition, the tube area decrease in test [4] is 8.6% (inactive). Also, in test [5], the GLP1 secretion stimulation was -3.2% (inactive). In addition, the inhibition of viability in test [6] is -14.7% (inactive). Besides, the viability decrease (inhibition) is 40% (inactive) in test [7] and 7.45% (inactive) in test [8].

Regarding `NC[C@H]1O[C@H](O[C@@H]2[C@@H](O)[C@@H](O[C@H]3O[C@H](CO)[C@@H](O)[C@H](N)[C@@H]3O)[C@H](N)C[C@@H]2N)[C@H](O)[C@@H](O)[C@H]1O`, the nuclear beta-catenin stimulation in test [1] (at 10 µM) is -1.2% (inactive); in test [1] (stimulation, at 2 µM), -0.6%. In addition, in test [2], the insulin secretion stimulation is -0.8% (inactive). Moreover, the viability decrease in test [3] was -36.2% (inactive). The tube area decrease in test [4] is -10.7% (inactive). The GLP1 secretion stimulation in test [5] is -0.1% (inactive). For the same molecule, the inhibition of viability in test [6] is -13.3% (inactive). The viability decrease (inhibition) in test [7] is -2.1% (inactive); in test [8], -23.8% (inactive).

With `COc1cc(C(=S)N2CCOCC2)ccc1O`, the nuclear beta-catenin stimulation in test [1] (at 10 µM) was 1.6% (inactive); in test [1] (stimulation, at 2 µM), 0%. In addition, in test [2], the insulin secretion stimulation is 3.9% (inactive). The viability decrease in test [3] was -5.7% (inactive). Further, in test [4], the tube area decrease is 1.9% (inactive). For the same molecule, the GLP1 secretion stimulation in test [5] was -3.6% (inactive). In test [6], the inhibition of viability was -4.3% (inactive). Also, the viability decrease (inhibition) in test [7] was -4.6% (inactive); in test [8], -2.7% (inactive).

For the molecule `CCCCCC=CCC=CCCCCCCCC(=O)OCC`, the nuclear beta-catenin stimulation is 1.6% (inactive) in test [1] (at 10 µM) and -0.5% in test [1] (stimulation, at 2 µM). Further, in test [2], the insulin secretion stimulation was -1.8% (inactive). In test [3], the viability decrease was -40% (inactive). Further, the tube area decrease in test [4] was 7.8% (inactive). Further, the GLP1 secretion stimulation in test [5] is 8.5% (inactive). In addition, in test [6], the inhibition of viability was 17.5% (inactive). Moreover, the viability decrease (inhibition) is 30.9% (inactive) in test [7] and 54.5% (active) in test [8].

Consider `CC(=O)N[C@@H](CO)C(=O)N[C@@H](CC(=O)O)C(=O)N[C@@H](CCCCN)C(=O)N1CCC[C@H]1C(=O)O` (Ac-SDKP-OH), for which the nuclear beta-catenin stimulation in test [1] (at 10 µM) was 0.3% (inactive); in test [1] (stimulation, at 2 µM), 0.6%. Also, the insulin secretion stimulation in test [2] was 1.8% (inactive). Besides, in test [3], the viability decrease is -7.1% (inactive). Moreover, the tube area decrease in test [4] was -14.3% (inactive). In addition, in test [5], the GLP1 secretion stimulation is -1.6% (inactive). For the same molecule, in test [6], the inhibition of viability is -0.1% (inactive). The viability decrease (inhibition) in test [7] was -6% (inactive); in test [8], 7% (inactive).

As to `CC(=O)c1ccc(OCC(=O)N2CCCCC2)cc1`, the nuclear beta-catenin stimulation in test [1] (at 10 µM) was 1.1% (inactive); in test [1] (stimulation, at 2 µM), -0.3%. Also, in test [2], the insulin secretion stimulation was 0.25% (inactive). Moreover, the viability decrease in test [3] is 7.4% (inactive). For the same molecule, in test [4], the tube area decrease was 7% (active). The GLP1 secretion stimulation in test [5] was 0.7% (inactive). Also, the inhibition of viability in test [6] was -3.4% (inactive). Further, the viability decrease (inhibition) in test [7] was -3.6% (inactive); in test [8] it was -2.8% (inactive).

Regarding `CC(=O)c1ccc(O)c(C(N)=O)c1`, the nuclear beta-catenin stimulation in test [1] (at 10 µM) was 0.2% (inactive); in test [1] (stimulation, at 2 µM), -1.6%. Moreover, the insulin secretion stimulation in test [2] was 0.6% (inactive). For the same molecule, in test [3], the viability decrease is 20.8% (inactive). In addition, in test [4], the tube area decrease is -0.3% (inactive). In addition, the GLP1 secretion stimulation in test [5] is 1.6% (inactive). Further, the inhibition of viability in test [6] was 0.1% (inactive). The viability decrease (inhibition) in test [7] was -10.5% (inactive); in test [8] it was 6.9% (inactive).

Turning to `CCCCCCCCCCCCSCCOCCO`, the nuclear beta-catenin stimulation was 0.7% (inactive) in test [1] (at 10 µM) and 2% in test [1] (stimulation, at 2 µM). Also, in test [2], the insulin secretion stimulation was -1.7% (inactive). For the same molecule, the viability decrease in test [3] is 9.65% (inactive). For the same molecule, the tube area decrease in test [4] was 6.6% (inactive). Besides, the GLP1 secretion stimulation in test [5] is 1.9% (inactive). In test [6], the inhibition of viability is -38.8% (inactive). The viability decrease (inhibition) is 122% (active) in test [7] and 94.7% (active) in test [8].

For the molecule `Cc1ccc(C(=O)Oc2ccc(C(O)CNC(C)(C)C)cc2OC(=O)c2ccc(C)cc2)cc1` (centres undefined), the nuclear beta-catenin stimulation is 31.3% (inactive) in test [1] (at 10 µM) and 1.1% in test [1] (stimulation, at 2 µM). For the same molecule, the insulin secretion stimulation in test [2] is 4.5% (inactive). The viability decrease in test [3] is 79.2% (active). Further, in test [4], the tube area decrease is 107% (active). For the same molecule, the GLP1 secretion stimulation in test [5] was -1.5% (inactive). Besides, the inhibition of viability in test [6] is 75.9% (active). Further, the viability decrease (inhibition) is 137% (active) in test [7] and 102% (active) in test [8].

With `COc1cc(NS(=O)(=O)c2ccc(N)cc2)nc(C)n1`, the nuclear beta-catenin stimulation was 1.1% (inactive) in test [1] (at 10 µM) and 10.1% in test [1] (stimulation, at 2 µM). Further, the insulin secretion stimulation in test [2] was 2.8% (inactive). Also, the viability decrease in test [3] was -0.6% (inactive). For the same molecule, the tube area decrease in test [4] was -13% (inactive). The GLP1 secretion stimulation in test [5] is 1% (inactive). In addition, in test [6], the inhibition of viability was -4.3% (inactive). In addition, the results for the viability decrease (inhibition) in test [7] and in test [8] were -9% (inactive) and 6.1% (inactive), respectively.

As to `O=C1OC2(c3ccccc31)c1cc(Br)c(O)c(Br)c1Oc1c2cc(Br)c(O)c1Br`, the nuclear beta-catenin stimulation was -0.8% (inactive) in test [1] (at 10 µM) and -2.9% in test [1] (stimulation, at 2 µM). Further, the insulin secretion stimulation in test [2] is 0.5% (inactive). Moreover, the viability decrease in test [3] was 32.8% (inactive). In addition, in test [4], the tube area decrease is -24.2% (inactive). For the same molecule, the GLP1 secretion stimulation in test [5] is 17.7% (inactive). Further, in test [6], the inhibition of viability is 7.8% (inactive). For the same molecule, the viability decrease (inhibition) is 24.1% (inactive) in test [7] and -5.4% (inactive) in test [8].

As to `CC(C)(C)NCC(O)COc1ccccc1OCC1CCCO1` (centres undefined), the nuclear beta-catenin stimulation in test [1] (at 10 µM) was -0.3% (inactive); in test [1] (stimulation, at 2 µM), 2.1%. For the same molecule, the insulin secretion stimulation in test [2] was 5.4% (inactive). Besides, the viability decrease in test [3] was -18.7% (inactive). Further, the tube area decrease in test [4] was 34.3% (inactive). For the same molecule, the GLP1 secretion stimulation in test [5] is -2.1% (inactive). Besides, the inhibition of viability in test [6] was -6.3% (inactive). Moreover, the viability decrease (inhibition) in test [7] is 30% (inactive); in test [8], -6.9% (inactive).

For `CCN(CC)CCOC(=O)C1(c2ccccc2)CCCC1`, the nuclear beta-catenin stimulation was -1.2% (inactive) in test [1] (at 10 µM) and -0.5% in test [1] (stimulation, at 2 µM). In addition, the insulin secretion stimulation in test [2] is 9.3% (inactive). The viability decrease in test [3] was -14.1% (inactive). Besides, the tube area decrease in test [4] was 22.6% (inactive). In addition, the GLP1 secretion stimulation in test [5] was -2.7% (inactive). The inhibition of viability in test [6] was 4% (inactive). Further, the viability decrease (inhibition) in test [7] is -1.9% (inactive); in test [8], -2.6% (inactive).
